According to ChEMBL document CHEMBL4513146, “CO-ADD screening of Karazin Kharkiv National University (Ukraine) compounds”:
Entries with a potency or affinity are not part of this list.

Columns and labels:
Staphylococcus aureus = conditions: Concentration 32 ug.mL-1;; ASSAY_TEST Inhibition of Bacterial Growth; detection method Absorption (OD600); MEDIA CAMHB; plate type 384well; NBS; CORNING #3640; time 18 hr
Escherichia coli = conditions: Concentration 32 ug.mL-1;; ASSAY_TEST Inhibition of Bacterial Growth; detection method Absorption (OD600); MEDIA CAMHB; plate type 384well; NBS; CORNING #3640; time 18 hr

Row | SMILES | Inhibition (Staphylococcus aureus) [%] | Inhibition (Escherichia coli) [%]
1 | CCc1cccc(NC(=O)Cn2nc3ccc(SC(C)(C)C)nn3c2=O)c1 | 9.57 | -1.32
2 | Cc1ccc(Cn2c(=O)c3ccccc3n3c(=O)n(CC(=O)Nc4ccc5c(c4)OCCO5)nc23)cc1 | 6.52 | 1.04
3 | COc1cccc(CN(c2cccc(F)c2)S(=O)(=O)c2ccc3nnc(C)n3c2)c1 | -5.28 | -2.32
4 | COc1cccc(CN(c2cc(C)cc(C)c2)S(=O)(=O)c2cccn3c(C)nnc23)c1 | -0.14 | -8.8
5 | Cc1cc2nn(CC(=O)Nc3ccc(F)c(F)c3)c(=O)n2c(Nc2ccc(F)c(C)c2)n1 | 9.7 | -3.91
6 | COc1ccccc1N1CCN(C(=O)Cn2nc3c(Sc4cccc(C)c4)nccn3c2=O)CC1 | 5.8 | -4.78
7 | CCc1nnc2c(SCC(=O)Nc3cc(Cl)ccc3OC)nc3ccccc3n12 | 7.98 | 4.84
8 | O=C(CSc1nnc2c(=O)n(-c3ccc(Br)cc3)ccn12)c1ccc(F)cc1 | 0.43 | -3.19
9 | CSc1cccc(NC(=O)Cn2nc3ccc(SC(C)(C)C)nn3c2=O)c1 | -2.88 | 1.52
10 | COc1cccc(CN(c2ccc(Cl)cc2)S(=O)(=O)c2ccc3nncn3c2)c1 | -6.52 | -6.27
11 | CCOc1ccc(-n2ccn3c(SC(C)C(=O)Nc4ccc5c(c4)OCCO5)nnc3c2=O)cc1 (configuration not stated) | 14.02 | 0.39
12 | Cc1ccc(NC(=O)Cn2nc3cc(C)nc(Nc4ccc(F)cc4)n3c2=O)cc1 | 6.17 | -2.28
13 | Cc1ccc(Sc2nccn3c(=O)n(CC(=O)Nc4ccc(C)c(Cl)c4)nc23)c(C)c1 | 6.61 | -6.53
14 | Cc1cc2nn(CC(=O)Nc3cc(F)ccc3C)c(=O)n2c(Nc2ccc(C)c(F)c2)n1 | 2.63 | -8.01
15 | Cc1ccc(-n2ccn3c(SCC(=O)c4c[nH]c5ccccc45)nnc3c2=O)cc1C | 8.58 | 3.16
16 | COc1ccc(Cl)cc1NC(=O)Cn1nc2c(Sc3ccc(C)cc3C)nccn2c1=O | -3.15 | -8.38
17 | Cc1cc(NC(=O)CSc2nc3ccccc3n3cnnc23)ccc1Br | 13.29 | 3.15
18 | O=C(Cn1nc2c(=O)n(-c3ccc(Br)cc3)ccn2c1=O)Nc1cc(F)ccc1F | 4.89 | 0.34
19 | CCOC(=O)c1ccc(NC(=O)Cn2nc3c(SC4CCCCC4)nccn3c2=O)cc1 | 5.44 | -5.89
20 | O=C(CSc1nnc2c(=O)n(-c3ccc(Br)cc3)ccn12)c1c[nH]c2ccccc12 | 12.46 | -2.65
21 | O=S(=O)(c1ccc2nncn2c1)N(Cc1cc(F)cc(F)c1)c1ccc2c(c1)OCO2 | 8.77 | -5.98
